# Measured values taken from the supplement of paper PMC7335073.
# Whole data set: some 4,100 sequences, median “relative CpG methylation activity (normalised to average over all NNNCGNNN flanks)” near 0.87, cut for the highest 2% near 2.4. This excerpt belongs to a sample that is enriched for the highest values.
# Molecular target: DNMT3A catalytic domain (mouse) (UniProt O88508)
# Assay: relative CpG methylation activity (normalised to average over all NNNCGNNN flanks) (relative (1 = mean)); higher = more methylation of the central CpG
# Settings: system: in vitro, murine catalytic domain; CpG state: hemimethylated substrate pool; residues: 608-908
# Method: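 Deep enzymology: a pool of dsDNA substrates with a central CpG flanked by 10 random nucleotides on each side was methylated by the murine DNMT3A or DNMT3B catalytic domain (0.8 mM SAM, 37 °C, 60 min). Methylation was then read out by hairpin ligation, bisulfite conversion and NGS. Values are the average methylation of each NNNCGNNN context (±3 flanks; the outer flanks are random and averaged over), normalised to the overall mean, so 1 = average activity.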
row,Sequence,relative CpG methylation activity
1,TAGCGGGT,0.231
2,GGCCGTGC,0.353
3,TCCCGAGA,1.02
4,GGCCGCCG,1.34
5,TGACGTAC,0.438
6,ATACGTCG,2.26
7,GGACGGGT,0.4
8,TTTCGCCG,1.83
9,TTACGTCC,2.56
10,CTACGAGT,1.7
11,TTACGCGG,0.654
12,ATCCGTCC,2.61
13,CTCCGCCG,2.31
14,TTCCGTCC,2.26
15,ATACGCTT,2.67
16,CGGCGTAC,0.625
17,AGCCGCAG,0.256
18,GTACGCTA,1.98
19,TATCGATG,0.224
20,GGGCGCCA,1.15
21,ATACGCTC,2.73
22,GAGCGCCT,1.95
23,CTTCGCTC,2.46
24,CACCGGAA,0.755
25,CTCCGCCC,2.44
26,CTACGTGT,1.07

row,Sequence,relative CpG methylation activity
1,GGTCGTCT,0.726
2,CTCCGTCT,1.84
3,CGACGCCA,1.29
4,TTGCGACT,1.31
5,CTACGATC,2.4
6,TCTCGACG,0.648
7,ACGCGCCG,1.59
8,TATCGAGC,0.705
9,ACACGTCC,2.46
10,TTACGCTA,1.94
11,TTACGGCC,2.24
12,CATCGGGA,0.259
13,CGCCGCCT,1.48
14,TTGCGTCT,1.67
15,CCACGACG,1.18
16,TCTCGCCT,1.73
17,GAGCGCTT,2.07
18,GTCCGTCC,2.02
19,CCGCGGGT,1.11
20,CCACGCTC,2.5
21,TTCCGCGT,1.64
22,ACCCGCCG,1.76
23,CACCGCCA,1.32
24,GCACGCCT,2.25
25,ACCCGGTC,1.19
26,GATCGCCG,0.545

row,Sequence,relative CpG methylation activity
1,CGCCGATA,0.761
2,CGTCGAGC,1.06
3,GTACGCTG,1.88
4,ACTCGGAT,0.799
5,CAGCGCTC,1.08
6,AGGCGCAG,0.331
7,ATACGTCC,2.56
8,ATACGAGT,1.56
9,ATGCGGCC,1.64
10,ACACGCTG,1.74
11,GCTCGCCT,2.09
12,TTACGCTC,2.74
13,ACACGCTT,2.37
14,AGGCGTTA,0.256
15,ACCCGCCC,2.24
16,AACCGTCG,1.34
17,GCCCGCCC,2.25
18,AAACGTCA,1.14
19,GCCCGGAT,0.551
20,AACCGCCT,1.76
21,ATACGTCA,2.47
22,CAACGCTC,1.36
23,ACCCGGTG,0.688
24,GCACGCCC,2.31
25,ACACGAGC,1.54
26,AGGCGCCT,1.88

row,Sequence,relative CpG methylation activity
1,AGCCGTGA,0.258
2,CGACGCGT,0.316
3,TTGCGCCC,2.61
4,TCCCGCAT,0.92
5,CTCCGTCC,2.65
6,TTACGCGC,2.44
7,TTACGTAA,2.54
8,TTCCGCTC,2.73
9,GTACGCAA,1.89
10,ACGCGAGT,0.94
11,GTCCGCCC,2.41
12,CATCGGGG,0.133
13,GTACGCTT,2.66
14,AGACGAGA,0.731
15,CCACGTCC,1.94
16,GTGCGTGC,1.11
17,TCTCGTGT,0.225
18,GCACGTCA,1.86
19,ATACGCTG,2.12
20,TTTCGCTC,2.02
21,ATGCGCCG,2.39
22,GTGCGCCT,2.43
23,CTCCGATC,2.41
24,ACACGTCA,2.19
25,CGACGTTG,0.323
26,CCCCGATA,1.02

row,Sequence,relative CpG methylation activity
1,ATACGTGA,1.2
2,GTTCGCTC,2.37
3,ATCCGTCT,2.05
4,ATACGGTC,2.39
5,TTACGTTA,2.55
6,CCACGCTA,1.53
7,CGACGCCT,1.29
8,AGCCGATT,0.672
9,GTCCGTCT,2.14
10,ATCCGCCC,2.96
11,AGACGCCC,1.43
12,GCTCGGCC,1.3
13,TACCGGGC,0.455
14,CTCCGTCG,1.92
15,CTACGATG,1.2
16,ATACGACG,1.73
17,CTCCGTCA,1.79
18,TGACGTGA,0.475
19,GTACGCCC,2.39
20,CTACGTAC,1.9
21,GTACGCGC,2.11
22,TGGCGGCC,1
23,TACCGTTT,0.414
24,TTACGCAC,2.32
25,GTACGACC,2.03
26,TGACGACG,0.449

row,Sequence,relative CpG methylation activity
1,TAACGTAC,0.748
2,GGACGCCC,1.88
3,TTACGCAA,2.55
4,GACCGGCA,0.909
5,CCTCGGAG,0.294
6,CTTCGCAA,1.52
7,TTGCGGTC,1.43
8,ATCCGCCT,2.5
9,GCACGATT,1.02
10,CGCCGCCC,1.77
11,CGACGCTC,1.38
12,CTACGTAA,2.4
13,TGTCGAAC,0.773
14,TTCCGCAT,1.78
15,ATCCGCTT,2.13
16,ATCCGCTC,2.37
17,GAGCGCTG,0.969
18,AGACGCTC,1.49
19,TTCCGCCC,2.77
20,TCCCGTAT,0.643
21,GGCCGCCC,1.79
22,TGACGTCG,1.02
23,GTGCGCCC,2.22
24,CCTCGCCT,2.37
25,GCGCGAGA,0.455
26,TTCCGTGG,0.603

row,Sequence,relative CpG methylation activity
1,GGACGGGC,0.536
2,CTACGATT,1.89
3,GTACGTCC,2.41
4,GTCCGCCG,2.46
5,TTGCGATA,1.13
6,GTACGTAC,1.62
7,TGCCGCTT,1.45
8,ATACGCGT,1.9
9,GTACGAGC,2.12
10,GGTCGCTG,0.804
11,CTGCGCCG,1.93
12,CGACGATT,0.644
13,TACCGACC,0.79
14,CTCCGCCA,2.37
15,GTCCGAAC,1.91
16,TTACGCTG,1.74
17,GTTCGGTT,0.726
18,GCCCGAAA,1.39
19,GTCCGCGG,0.584
20,CCACGTCT,1.61
21,ATGCGCCC,2.44
22,ATCCGCGA,1.03
23,GGACGTTG,0.114
24,TTACGTTG,1.34
25,ATCCGCGT,1.34
26,CTTCGCTA,1.66

row,Sequence,relative CpG methylation activity
1,TTACGTAT,1.48
2,ATCCGGAA,0.939
3,GGCCGAGG,0.41
4,AGACGTAT,0.427
5,AACCGAGG,0.346
6,GCTCGGAA,0.694
7,CCACGCCA,1.91
8,CTACGCCG,2.5
9,GTCCGTTG,1.25
10,CTACGCTC,2.66
11,CCTCGCAA,1.31
12,CTACGTGG,0.594
13,GGCCGCCT,1.37
14,CTACGCCC,2.62
15,GTCCGCTA,1.9
16,TGCCGAGC,1.38
17,CCACGCTG,1.58
18,ACTCGTAG,0.496
19,GTACGCCA,2.14
20,TAACGGCG,0.782
21,CGCCGCCA,1.25
22,GTCCGATC,2.18
23,GTACGCCT,2.41
24,ATCCGCCA,2.4
25,GCCCGGGT,0.974
26,GAACGTCG,1.25

row,Sequence,relative CpG methylation activity
1,CTACGCCA,2.74
2,CTCCGCGT,1.98
3,CTGCGTCC,2.14
4,CCTCGGAT,0.744
5,GTTCGCTG,1.46
6,TCTCGAGG,0.357
7,CTACGCTG,1.75
8,ACACGCTA,1.76
9,ATACGCCT,2.76
10,TGCCGCGA,0.629
11,TTGCGTCC,2.39
12,TTACGCCG,2.29
13,GGTCGTAT,0.455
14,TTGCGCCT,2.1
15,TCACGTCA,2.03
16,ATACGTAA,2.01
17,GTCCGTCA,2.41
18,TTACGCCA,2.33
19,GTGCGCTA,1.91
20,GTCCGCCT,2.6
21,GCGCGGGG,0.217
22,TTCCGATC,2.29
23,TTCCGCGC,2.03
24,ATACGGTG,0.775
25,GTGCGCCG,1.79
26,TTACGTCA,2.5

row,Sequence,relative CpG methylation activity
1,AGCCGCCA,1.02
2,CCTCGCCC,2.6
3,CGTCGTAG,0.312
4,TCTCGGTG,0.645
5,CGGCGGAT,0.495
6,CAACGTCC,1.67
7,GACCGCTT,1.77
8,CAACGCTA,0.826
9,ACACGCTC,2.4
10,GTCCGCTT,2.54
11,CTACGAGC,2.44
12,TTGCGTAT,1.47
13,TTACGCCC,2.64
14,CGACGTCG,1.28
15,ATTCGCTC,1.94
16,TATCGCCT,1.86
17,ATTCGCAA,1.09
18,ATACGTCT,2.22
19,TTCCGACG,1.77
20,TCACGTCC,1.98
21,ATACGCGC,1.93
22,CGCCGGTA,0.746
23,GAACGCCC,1.6
24,TCACGACA,1.52
25,TTCCGCTT,2.48
26,CTGCGCAG,0.583

row,Sequence,relative CpG methylation activity
1,GTGCGCTT,2.47
2,ATACGACC,2.41
3,CTCCGCTC,2.19
4,CGCCGACA,0.962
5,GCTCGACA,1.04
6,ACCCGCCT,2.44
7,TTACGTCG,2.52
8,GCACGCTC,1.98
9,AACCGACT,0.927
10,ATCCGCCG,2.1
11,CCCCGCGC,1.17
12,CATCGGAG,0.238
13,GGACGGAC,0.861
14,CGGCGTAA,0.615
15,ATCCGTCG,2.08
16,TAACGCCC,1.61
17,GTCCGTCG,2.53
18,TAGCGCTG,0.34
19,GCACGGGA,1.04
20,CCGCGTGG,0.205
21,TCACGCTC,2.5
22,ATGCGGTG,0.407
23,TTACGCGA,1.73
24,CTGCGCCC,2.19
25,GACCGTCG,1.29
26,GGCCGCTT,1.75

row,Sequence,relative CpG methylation activity
1,CTCCGCCT,2.45
2,TAACGCCT,1.2
3,TTCCGTCT,2.58
4,GCCCGGCG,0.38
5,GTCCGCTC,2.37
6,ATCCGCTA,1.78
7,GATCGAGC,0.679
8,CTACGCAT,1.97
9,GTTCGCAT,1.26
10,TATCGTTG,0.26
11,CTACGTCA,2.51
12,GAGCGTAG,0.34
13,TGACGCTT,1.05
14,CTCCGAAG,1.01
15,ATACGAGC,2.39
16,ACACGCCA,2.02
17,GTGCGACC,1.61
18,AGACGTCA,1.03
19,ACACGGTC,1.41
20,CGCCGGCC,0.909
21,CGCCGAGT,0.664
22,GTACGTCT,2.06
23,TTACGTCT,2.14
24,TTCCGCCA,2.2
25,GGCCGCAA,0.657
26,GTACGCCG,1.9

row,Sequence,relative CpG methylation activity
1,AAGCGCAT,0.582
2,GGACGATA,0.784
3,ATACGCGA,1.33
4,GATCGTTT,0.404
5,TCGCGTAG,0.412
6,CAACGCCC,1.52
7,ATACGCTA,2.15
8,TCCCGCCC,1.99
9,ATACGCCG,2.33
10,ATCCGGAT,1.34
11,GCACGACG,0.957
12,AAACGCTC,1.44
13,CTACGGTC,1.92
14,CCACGTCA,1.71
15,GGCCGGGC,0.75
16,CTCCGCTT,2.3
17,TCACGCTG,1.32
18,CTTCGGGC,1.16
19,AACCGCCC,1.78
20,GATCGCCA,0.923
21,TTACGTAG,1.34
22,CTACGTCG,2.46
23,GCCCGTTT,0.909
24,GGACGAGA,0.605
25,TTACGCTT,2.62
26,CTACGCAG,1.43

row,Sequence,relative CpG methylation activity
1,ACACGCCG,1.92
2,CGGCGTTT,0.165
3,TCCCGAGT,0.977
4,GTACGCTC,2.72
5,CCACGCCT,2.24
6,CTACGTCT,2.45
7,TCTCGCTG,1.57
8,TTCCGCTA,2.3
9,GAACGTCC,1.06
10,TAACGCTT,1.53
11,ATACGCCC,2.85
12,TTACGTTT,1.72
13,CCACGCCG,1.71
14,ACCCGACG,1.17
